For this assay, the system named is Pectobacterium parmentieri SCC3193. The experiment in a line: DuctApe activity index (growth/respiration on compound as sole nutrient source, blank-subtracted) (activity index (0-3)); higher = stronger utilization of the compound, active = 3 or more. Here is the method:
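Biolog Phenotype Microarray plates PM1, PM2A (carbon), PM3 (nitrogen) and PM4 (phosphorus/sulfur) inoculated with P. parmentieri SCC3193 in M9-C minimal salts medium with Biolog dye A, and read in the OmniLog for 46 h. Each well was tested in triplicate and the experiment was run twice. DuctApe computed a blank-subtracted activity index (AV, 0-3) from the mean curves; growth is positive at AV >= 3 and negative at AV <= 2.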

Where [1] appears, read: nutrient role (plate category): carbon.
Setting [2] is: nutrient role (plate category): nitrogen.
Where [3] appears, read: nutrient role (plate category): phosphate & sulphur.

A number with no mark means an inactive call.

Consider `CC(=O)N[C@H]1C(O)O[C@H](CO)[C@H](O)[C@@H]1O` (stereo partly drawn) [N-Acetyl-D-Galactosamine], for which the DuctApe activity index is 3 (active) under setting [1] and 3 (active) under setting [2].

For the compound `NC(=O)[C@H]1O[C@@H](O)[C@H](O)[C@@H](O)[C@@H]1O` [Glucuronamide], the DuctApe activity index by setting is: under setting [1], 0; under setting [2], 2. Regarding `OCC1(O)OC[C@@H](O)[C@H](O)[C@@H]1O` (stereo partly drawn) [D-Tagatose], under setting [1], the DuctApe activity index was 0.

For `NCC(=O)N[C@@H](CC(=O)O)C(=O)O`, the DuctApe activity index under setting [1] was 0.

In the case of `OC[C@H]1OC(O)[C@H](O)[C@@H](O)[C@@H]1O` (stereo partly drawn) [a-D-Glucose], the DuctApe activity index under setting [1] was 3 (active). With `N[C@@H](CCC(=O)O)C(=O)O` [L-Glutamic acid], the DuctApe activity index is 2 under setting [1] and 1 under setting [2]. In the case of `O=P(O)(O)O[C@H]1O[C@H](CO)[C@@H](O)[C@H](O)[C@H]1O` [D-Glucose-1-Phosphate], the DuctApe activity index was 0 under setting [1] and 1 under setting [3].

`NCCCC(=O)O` [g-Amino-N-Butyric acid]: the DuctApe activity index reads like this: under setting [1], 0; under setting [2], 1. Consider `O=S(O)(O)=S` [Thiosulfate], for which the DuctApe activity index under setting [3] is 0. Turning to `CC(=O)N[C@@H]1C(O)O[C@H](CO)[C@@H](O)[C@@H]1O` (stereo partly drawn) [N-Acetyl-D-Mannosamine], the DuctApe activity index under setting [1] is 0 and the DuctApe activity index under setting [2] was 0. For the compound `CSCCC(NC(C)=O)C(=O)O` (racemic) [N-Acetyl-D,L-Methionine], the DuctApe activity index under setting [3] is 2.

On to `O=C(O)[C@H]1OC(O)[C@H](O)[C@@H](O)[C@@H]1O` (stereo partly drawn) [D-Glucuronic acid], for which the DuctApe activity index under setting [1] is 0.

For the compound `O=P(O)(O)OC[C@H](O)CO` (racemic) [DL-a-Glycerol Phosphate], the DuctApe activity index is 3 (active) under setting [1] and 1 under setting [3].
